Experimental data: PubChem BioAssay
Activity calls are given as the source filed them. Unless noted, the rule behind the calls is not given here.

What was measured:
[1] = anti-His antibody binders, primary screen, artefact control for SMM control protein annotation, biochemical, small-molecule microarray, 635 nm fluorescence (AID 1128); conditions: anti-His Alexa647 antibody binding, higher = more signal;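 note: score merges feature fluorescence with signal-to-noise for each printed compound spot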
[2] = system: Human papillomavirus type 1a E7 protein (residues 1-88); test: HPV1a E7 small-molecule binders, primary screen, biochemical, small-molecule microarray, residues 1-88, 635 nm (AID 1129); conditions: small-molecule microarray binding, fluorescence 635 nm; higher = more signal
[3] = biological target: Focal adhesion kinase 1 (Homo sapiens) (UniProt Q05397); test: small-molecule microarray binders of FAK, primary screen, biochemical, 635/667 nm fluorescence, BSA, DTT (AID 1130); conditions: PTK2 binding, 635 nm fluorescence, higher = more signal;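 note: composite of spot emission at 667 nm and signal to noise over triplicate slides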
Focal adhesion kinase 1 (Homo sapiens), sequence (Q05397 whole entry, looked up): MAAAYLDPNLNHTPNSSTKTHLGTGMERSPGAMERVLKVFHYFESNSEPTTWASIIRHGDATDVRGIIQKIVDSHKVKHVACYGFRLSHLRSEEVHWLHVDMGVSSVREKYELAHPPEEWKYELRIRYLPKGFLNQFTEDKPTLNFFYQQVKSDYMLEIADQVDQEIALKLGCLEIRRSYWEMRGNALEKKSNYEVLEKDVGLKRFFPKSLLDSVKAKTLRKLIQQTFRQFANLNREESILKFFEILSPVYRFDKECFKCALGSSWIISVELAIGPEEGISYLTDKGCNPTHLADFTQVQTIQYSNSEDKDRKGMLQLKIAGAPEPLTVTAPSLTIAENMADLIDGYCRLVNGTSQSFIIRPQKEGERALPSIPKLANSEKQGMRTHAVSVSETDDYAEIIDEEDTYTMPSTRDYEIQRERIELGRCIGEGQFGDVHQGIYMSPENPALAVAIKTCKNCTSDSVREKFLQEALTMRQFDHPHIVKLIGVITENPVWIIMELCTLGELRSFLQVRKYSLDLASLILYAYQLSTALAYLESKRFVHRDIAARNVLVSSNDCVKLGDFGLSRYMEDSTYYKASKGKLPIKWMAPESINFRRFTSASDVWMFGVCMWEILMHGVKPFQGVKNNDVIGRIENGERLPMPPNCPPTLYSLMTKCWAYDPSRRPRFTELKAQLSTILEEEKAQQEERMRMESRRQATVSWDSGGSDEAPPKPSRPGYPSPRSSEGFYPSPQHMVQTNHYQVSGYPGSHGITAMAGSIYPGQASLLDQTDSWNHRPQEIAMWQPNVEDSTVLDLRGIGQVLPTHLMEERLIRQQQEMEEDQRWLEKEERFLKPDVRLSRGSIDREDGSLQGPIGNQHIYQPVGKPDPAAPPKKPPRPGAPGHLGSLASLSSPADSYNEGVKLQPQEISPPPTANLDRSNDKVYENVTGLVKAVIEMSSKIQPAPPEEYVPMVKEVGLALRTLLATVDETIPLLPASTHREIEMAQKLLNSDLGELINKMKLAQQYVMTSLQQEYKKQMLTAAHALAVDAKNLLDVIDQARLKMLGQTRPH

[4] = system: Fibrinogen (Alexa647-labelled); test: fibrinogen binders on compound microarrays, profiling panel, artefact control for SMM control-protein annotation, biochemical, small-molecule microarray, 635/667 nm fluorescence (AID 1131); conditions: fibrinogen-A647 binding fluorescence, higher = more signal;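 note: z-score merges 667 nm fluorescence with per-spot signal-to-noise over triplicate slides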
[5] = biological target: Follistatin (Homo sapiens) (UniProt P19883); test: follistatin binders on small-molecule microarrays, primary screen, biochemical, small-molecule microarray, 635/667 nm fluorescence (AID 1132); conditions: FST binding, 635 nm fluorescence, higher = more signal
Follistatin (Homo sapiens), sequence (P19883 whole entry, looked up): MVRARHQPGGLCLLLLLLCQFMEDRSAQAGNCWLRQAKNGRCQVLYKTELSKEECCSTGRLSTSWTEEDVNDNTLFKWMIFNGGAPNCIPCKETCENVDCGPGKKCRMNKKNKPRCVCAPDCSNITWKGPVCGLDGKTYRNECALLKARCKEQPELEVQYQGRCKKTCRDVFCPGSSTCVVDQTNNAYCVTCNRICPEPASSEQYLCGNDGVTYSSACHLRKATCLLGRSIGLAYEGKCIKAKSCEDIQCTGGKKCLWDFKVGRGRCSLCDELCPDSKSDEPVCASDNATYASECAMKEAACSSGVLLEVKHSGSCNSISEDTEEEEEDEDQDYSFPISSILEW

[6] = biological target: Fibroblast growth factor 2 (Homo sapiens) (UniProt P09038); test: FGF2 binders on small-molecule microarrays, primary screen, biochemical, small-molecule microarray, 635/667 nm fluorescence (AID 1133); conditions: small-molecule microarray binding, FGF2, fluorescence 635/667; higher = more signal
Fibroblast growth factor 2 (Homo sapiens), sequence (P09038 whole entry, looked up): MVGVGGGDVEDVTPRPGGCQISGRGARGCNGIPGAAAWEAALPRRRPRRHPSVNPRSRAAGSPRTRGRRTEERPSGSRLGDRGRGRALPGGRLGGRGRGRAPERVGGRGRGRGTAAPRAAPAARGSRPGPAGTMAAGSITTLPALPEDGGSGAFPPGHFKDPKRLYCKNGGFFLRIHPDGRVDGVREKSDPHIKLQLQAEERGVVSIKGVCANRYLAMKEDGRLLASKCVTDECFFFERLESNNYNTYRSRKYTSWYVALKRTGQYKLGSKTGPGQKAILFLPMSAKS

[7] = mitochondrial membrane potential change in A549 cells, profiling panel, cell-based, JC-1 fluorescence, basal, 24 h, 100 nL (AID 1138); conditions: higher = more signal;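 note: A549 lung adenocarcinoma cells under basal conditions with no added stimulus; test concentration not given here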
[8] = system: Lefty1; test: Lefty1 binders on small-molecule microarrays, primary screen, biochemical, small-molecule microarray, 635/667 nm fluorescence (AID 1139); conditions: small-molecule microarray binding, fluorescence 635/667; higher = more signal
[9] = system: wheat germ agglutinin (Triticum aestivum), Alexa647-labelled; test: wheat germ agglutinin binders on compound microarrays, profiling panel, artefact control for SMM control-protein annotation, biochemical, small-molecule microarray, 635/667 nm fluorescence (AID 1140); conditions: WGA-A647 binding, 635 nm fluorescence, higher = more signal;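 note: score merges 667 nm feature emission with signal to noise over triplicate slides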
[10] = biological target: Luciferin 4-monooxygenase (Photinus pyralis) (UniProt P08659); test: firefly luciferase enzyme inhibitors, primary screen, biochemical, luminescence, purified enzyme, 2006 set (AID 1141); conditions: SteadyGlo luminescence, 30 min, higher = more signal, called active from +8 up or from −8 down;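 note: cell-free assay with purified firefly luciferase at 100 ng per well in PBS; test concentration not given here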
Luciferin 4-monooxygenase (Photinus pyralis), sequence (P08659 whole entry, looked up): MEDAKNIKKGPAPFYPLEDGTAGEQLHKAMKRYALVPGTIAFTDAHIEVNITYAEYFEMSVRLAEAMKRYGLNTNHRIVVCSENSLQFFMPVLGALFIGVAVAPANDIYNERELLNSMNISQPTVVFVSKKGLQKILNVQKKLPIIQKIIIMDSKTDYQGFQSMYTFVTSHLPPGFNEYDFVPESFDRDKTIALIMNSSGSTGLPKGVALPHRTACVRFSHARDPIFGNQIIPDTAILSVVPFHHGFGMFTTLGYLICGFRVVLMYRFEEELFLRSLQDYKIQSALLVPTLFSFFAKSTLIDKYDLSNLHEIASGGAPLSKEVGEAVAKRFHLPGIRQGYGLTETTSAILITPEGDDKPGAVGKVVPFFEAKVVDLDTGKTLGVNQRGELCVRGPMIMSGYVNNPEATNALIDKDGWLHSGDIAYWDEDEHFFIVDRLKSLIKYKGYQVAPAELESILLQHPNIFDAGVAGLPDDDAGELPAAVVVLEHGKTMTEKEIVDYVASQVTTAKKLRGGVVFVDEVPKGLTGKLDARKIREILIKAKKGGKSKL

[11] = system: Wnt5a (protein binding on small-molecule microarray); test: Wnt5a binders on small-molecule microarray, primary screen, biophysical, 635/667 nm fluorescence (AID 1142); conditions: 635 nm fluorescence, higher = more signal;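 note: fluorescence read at 667 nm with signal to noise per printed feature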
[12] = cell viability in Huh7 cells, primary screen, cytotoxicity control for HCV replication inhibitor project, CellTiter-Glo luminescence, basal, 48 h (AID 1143); conditions: Huh7 HCV replicon, higher = more signal, called active from +8 up or from −8 down;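 note: Huh7 hepatoma cells carrying a hepatitis C replication reporter with no stimulus; test concentration not given here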
[13] = P. aeruginosa biofilm formation inhibitors, primary screen, PAO1 strain, BacTiter-Glo luminescence, LB-PBS (AID 1144); conditions: 12 h, higher = more signal
[14] = CREB reporter modulators without forskolin, primary screen, cell-based, PC12, CRE-LacZ reporter, unstimulated (AID 1145); conditions: no forskolin, luminescence, 4.5 h, higher = more signal, called active from +8 up or from −8 down
[15] = CREB reporter modulators under forskolin, primary screen, cell-based, PC12, CRE-LacZ reporter, forskolin-stimulated (AID 1146); conditions: luminescence, 4.5 h, higher = more signal, called active from +8 up or from −8 down;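 note: PC12 cells with 6xCRE LacZ reporter stimulated by forskolin 10 µM; beta-galactosidase reporter signal reflecting CREB driven transcription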
[16] = biological target: Streptavidin (Streptomyces avidinii) (UniProt P22629); test: streptavidin binders on small-molecule microarray, primary screen, artefact control for SMM compound annotation, biophysical, 635/667 nm fluorescence (AID 1147); conditions: streptavidin binding, higher = more signal;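 note: signal reflects streptavidin binding to arrayed compounds as a control protein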
Streptavidin (Streptomyces avidinii), sequence (P22629 whole entry, looked up): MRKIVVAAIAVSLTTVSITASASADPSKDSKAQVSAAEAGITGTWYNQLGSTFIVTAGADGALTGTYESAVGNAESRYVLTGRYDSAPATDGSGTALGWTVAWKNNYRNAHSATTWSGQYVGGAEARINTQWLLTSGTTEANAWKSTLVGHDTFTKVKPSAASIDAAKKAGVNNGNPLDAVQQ

[17] = small-molecule binders of probe aInhba, primary screen, biochemical, small-molecule microarray, 635/667 nm fluorescence (AID 1148); conditions: higher = more signal;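 note: score merges 667nm spot fluorescence with signal-to-noise for antibody binding to printed compounds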
[18] = biological target: Torsin-1A (Homo sapiens) (UniProt O14656); test: torsin A binders from cell lysate, primary screen, small-molecule microarray, wild-type, 635/667 nm (AID 1149); conditions: COS7 hTOR1A-WT lysate, 635 nm fluorescence, higher = more signal
Torsin-1A (Homo sapiens), sequence (O14656 whole entry, looked up): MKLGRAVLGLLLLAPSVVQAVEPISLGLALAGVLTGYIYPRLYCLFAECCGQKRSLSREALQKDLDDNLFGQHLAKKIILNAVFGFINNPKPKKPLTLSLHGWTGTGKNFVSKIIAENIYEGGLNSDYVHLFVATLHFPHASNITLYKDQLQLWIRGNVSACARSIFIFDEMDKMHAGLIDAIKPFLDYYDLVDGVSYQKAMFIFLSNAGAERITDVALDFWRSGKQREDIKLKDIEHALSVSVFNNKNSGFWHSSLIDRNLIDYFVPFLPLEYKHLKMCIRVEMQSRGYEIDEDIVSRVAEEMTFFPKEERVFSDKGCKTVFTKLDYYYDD

[19] = biological target: Torsin-1A (Homo sapiens) (UniProt O14656); test: small-molecule binders of mutant TOR1A in lysate, primary screen, cell lysate, small-molecule microarray, COS7 lysate, 635/667 nm fluorescence (AID 1150); conditions: COS7 hTOR1A mutant lysate, 635 nm fluorescence, higher = more signal;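 note: score pools 667 nm emission and signal to noise measuring lysate protein binding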
[20] = system: Sonic hedgehog protein (Shh); test: small-molecule binders of Shh protein, primary screen, biochemical, small-molecule microarray, 635/667 nm fluorescence (AID 1151); conditions: small-molecule microarray binding, 635 nm fluorescence; higher = more signal;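 note: Shh protein binding to compounds spotted on small-molecule microarray slides; score combines spot fluorescence intensity with signal-to-noise across triplicate slides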

SMILES | composite z-score [1] | composite z-score [2] | composite z-score [3] | composite z-score [4] | composite z-score [5] | composite z-score [6] | z-score [7] | composite z-score [8] | composite z-score [9] | z-score [10] | composite z-score [11] | z-score [12] | z-score [13] | z-score [14] | z-score [15] | composite z-score [16] | composite z-score [17] | composite z-score [18] | composite z-score [19] | composite z-score [20]
COCCOC(=O)N1C(=O)[C@@]2(c3cc(C#CC4=CCCCC4)ccc31)[C@H](C(=O)N1CCN(c3ncccn3)CC1)[C@H]1C(=O)O[C@H](c3ccccc3)[C@H](c3ccccc3)N1[C@@H]2c1ccccc1OCCO | 0.353 | 1.18 | 0.377 | 0.936 | 1.18 | 0.956 | -1.3 | 0.787 | 0.792 | -1.22 (inactive) | 0.337 | -5.9 (inactive) | -2.51 (inactive) | -2.11 (inactive) | -1.32 (inactive) | 0.496 | -0.0332 | 0.825 | 0.598 | 1.47
COCCn1c(C(=O)N2CCCC2)cc2c1C[C@H]1CN(C(=O)c3ccccc3)[C@@](Cc3ccccc3)(C(=O)OC)[C@@H]21 | 1.09 | 0.822 | 1.54 | 0.948 | 0.298 | 0.121 | 0.109 | 0.334 | 1.11 | 2.58 (inactive) | 0.576 | -1.01 (inactive) | -0.784 (inactive) | -0.182 (inactive) | -0.034 (inactive) | 0.393 | 0.679 | 0.22 | 1.18 | -0.193
CC(C)C[C@H]1NC(=O)[C@@H](C)NC(=O)[C@@]23C(=O)N[C@@H](Cc4ccccc4)C2[C@H](C)[C@@]2(C)O[C@H]2C3/C=C/C/C=C\CNC1=O (stereo not given in full) | 1.35 | 0.633 | 0.82 | -0.212 | 0.746 | 0.238 | -0.0228 | 0.754 | 0.532 | -0.327 (inactive) | -0.134 | -0.332 (inactive) | 0.541 (inactive) | 1.94 (inactive) | -0.435 (inactive) | -0.535 | -0.218 | -0.0221 | -0.145 | 1.41
C=C(/C(=C/C[C@H](OC(=O)c1ccncc1)c1ccccc1OCCO)c1cc(C(=O)OC)ccc1OC)C(C)C | 0.32 | 1.08 | -0.145 | 0.314 | 1.07 | 1.39 | -0.032 | 0.67 | 0.351 | -0.538 (inactive) | 0.913 | -1.5 (inactive) | -0.439 (inactive) | 6.99 (inactive) | 0.644 (inactive) | -0.0945 | -0.0375 | 0.712 | 0.441 | 1.74
CCCCN1CC=CC23O[C@@H]4/C=C\CCC(C)OC(=O)C4[C@H]2C(=O)N(C(C)CO)[C@@H]3C1=O (stereo not given in full) | -0.0307 | -1.41 | 0.578 | -0.526 | -0.16 | -0.379 | 0.256 | -0.034 | -0.128 | -0.762 (inactive) | -0.0151 | 0.24 (inactive) | -0.297 (inactive) | -0.497 (inactive) | -0.21 (inactive) | -0.447 | -0.161 | -0.185 | -1.01 | -0.0387
C=CCC(OC(C)=O)[C@@H]1[C@@H](N(Cc2ccc(-c3cccc(C(F)(F)F)c3)o2)C(=O)Cc2ccc(OC)cc2)c2cc(OCCCO)ccc2N1C(=O)c1ccc2ccccc2n1 (stereo not given in full) | 0.292 | -1.64 | -0.236 | -0.665 | 0.767 | -0.149 | -0.448 | 0.0089 | 0.113 | 0.471 (inactive) | -0.162 | -1.45 (inactive) | 0.6 (inactive) | 0.339 (inactive) | 0.792 (inactive) | -0.356 | 0.0517 | 0.0833 | -0.475 | 0.38
COC(=O)[C@]1(CO)N=C(c2ccc(OCCCO)cc2)O[C@@H]1c1ccccc1CN=[N+]=[N-] | 0.477 | 0.286 | 0.1 | -0.353 | 0.996 | 0.435 | -0.232 | 0.341 | -0.342 | -0.676 (inactive) | -0.0408 | -0.394 (inactive) | 1.34 (inactive) | 0.643 (inactive) | 0.224 (inactive) | -0.447 | -0.154 | -0.208 | 0.518 | 0.583
CC(C)(C)OC(=O)CC[C@]1(C(=O)N2CCOCC2)N=C(c2ccc(OCCCO)cc2)O[C@H]1c1ccccc1CN=[N+]=[N-] | 0.442 | 1.29 | 0.527 | 0.979 | 1.42 | 1.39 | -0.423 | 0.23 | 1.19 | -1.15 (inactive) | 1.07 | -0.569 (inactive) | -0.405 (inactive) | -0.263 (inactive) | -1.4 (inactive) | 1.08 | 0.279 | 1.12 | 1.58 | 0.242
COCCOC(=O)N1C(=O)[C@@]2(c3ccccc31)[C@H](C(N)=O)[C@H]1C(=O)O[C@H](c3ccccc3)[C@H](c3ccccc3)N1[C@@H]2c1ccc(OCCO)cc1 | 0.918 | 1.24 | 0.451 | 0.927 | 1.11 | 0.807 | 0.101 | 0.619 | 0.982 | 0.346 (inactive) | 0.62 | -1.57 (inactive) | -0.762 (inactive) | -1.28 (inactive) | -1.15 (inactive) | 0.554 | 0.0155 | 1.13 | 1.14 | 1.9
O=C1c2ccccc2[C@@]2(Cc3ccccc3N(Cc3ccccc3)C2=O)[C@H](c2ccc(CO)cc2)N1Cc1ccccc1 | -1.16 | -1.58 | -0.667 | -0.936 | -1 | -1.01 | 0.0926 | -1.09 | 0.168 | 0.407 (inactive) | -0.201 | 0.579 (inactive) | -0.124 (inactive) | 0.0279 (inactive) | 0.806 (inactive) | -0.0807 | -0.176 | -0.953 | -0.773 | -0.907
